ALDH1A1 inh – blocks purified human ALDH1A1 activity; Potency, µM (series often up to 75.3 µM), inactives show at the top dose activity, negative = inhibition, usual class: inhibitors; P00352; Purified ALDH1A1, NADH fluorescence, propionaldehyde substrate; 220,000 tested, 7.3% active; active = well fitted inhibition curve with a large enough effect, not every such curve was filed as active; inconclusive = small, poorly fitted or top-dose-only effect, or another doubt; inactive = no such curve, though single readings can be large or run the other way;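 note: plate controls were no enzyme wells and a reference inhibitor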
RORg inh – blocks mouse ROR gamma transcriptional activity; P51450; Drosophila S2 Gal4-RORgamma UAS-luciferase reporter, 20 h; Potency, µM (highest dose often 53.6 µM), for the others: at the top dose activity change, negative = inhibition, most hits filed as inhibitors; 310,000 tested, 5.4% active; AID 2551; note: nearly all actives have a fitted effect of over 60% in size
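Drosophila Schneider cells stably carrying a metallothionein-driven Gal4 DBD–ROR gamma fusion and a UAS-Photinus luciferase reporter were exposed to compound for 1 hr, then induced with copper sulfate (700 uM final) for 20 hr at ambient temperature before luminescence reading.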
PLK1 PBD inh – inhibitors of human PLK1 polo-box domain binding; 360,000 tested, 2.8% active; Potency, µM, for the others: max response, negative = inhibition, hits mostly inhibitors; Plk1 PBD binding of FITC phosphopeptide, fluorescence polarization; P53350; note: series mostly up to about 57 µM; nearly all actives have a fitted effect of over 65% in size
Target sequence (P53350 whole entry, looked up, the tested form may be a part): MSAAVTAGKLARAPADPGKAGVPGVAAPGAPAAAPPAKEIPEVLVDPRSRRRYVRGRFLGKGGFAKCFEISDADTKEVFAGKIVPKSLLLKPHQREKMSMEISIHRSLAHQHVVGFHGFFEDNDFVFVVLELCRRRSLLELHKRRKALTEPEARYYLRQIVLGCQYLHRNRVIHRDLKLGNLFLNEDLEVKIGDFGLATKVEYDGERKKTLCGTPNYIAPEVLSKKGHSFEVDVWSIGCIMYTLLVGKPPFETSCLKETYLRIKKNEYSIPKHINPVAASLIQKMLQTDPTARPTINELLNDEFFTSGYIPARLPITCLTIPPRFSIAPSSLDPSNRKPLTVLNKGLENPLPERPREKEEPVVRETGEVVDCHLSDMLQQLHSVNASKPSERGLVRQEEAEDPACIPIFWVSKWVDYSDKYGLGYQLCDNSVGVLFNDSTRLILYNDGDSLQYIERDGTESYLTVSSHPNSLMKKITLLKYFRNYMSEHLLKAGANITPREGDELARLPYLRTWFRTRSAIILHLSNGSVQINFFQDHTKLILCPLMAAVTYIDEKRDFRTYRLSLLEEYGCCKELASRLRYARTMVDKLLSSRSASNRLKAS
Sfp inh – inhibitors of Bacillus subtilis Sfp phosphopantetheinyl transferase. Biochemical Sfp PPTase activity, qHTS. Potency, µM, inactives show largest response in the series, negative = inhibition, most hits filed as inhibitors. 310,000 tested, 3.5% active;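 note: the enzyme is Sfp with the accession as filed and its product quenches rhodamine fluorescence; 0% = enzyme reaction without inhibitor and -100% = no enzyme wells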
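Fluorescence-quenching assay with 15 nM Sfp, 5 uM rhodamine-CoA and 12.5 uM BHQ-2-labelled ybbR peptide in pH 7.6 Hepes/MgCl2 buffer. Enzyme was pre-incubated with compound for 15 min at room temperature. Rate was taken from the 30-min fluorescence change (525/598 nm).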
Gal4-VP16 FLuc – inhibits Gal4-VP16 luciferase reporter, ROR gamma counter-screen; AID 2546; Potency, µM (titrated, usually from 53.6 µM), for inactives: at the top dose activity, negative = inhibition, usual class: inhibitors; Drosophila S2 Gal4-VP16 UAS-luciferase, luminescence, 20 h; 310,000 tested, 3.5% active;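 note: Gal4-VP16 expression switched on by copper sulfate through the metallothionein promoter; nearly all actives have a fitted effect of over 50% in size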
An asterisk follows results filed as active; ? = inconclusive; nt = no result given; [ ] = dose if it differs, or a comment. Sampled rows, rich in hits. Any-hit rate of the full collection: about 12%. Unless noted, calls come from the whole dose curve; as a rule, active = well fitted curve in the direction sought with a large enough effect; inconclusive = small, poorly fitted or top-dose-only effect, or another doubt; inactive = no such curve, though single readings can be large; an effect the other way counts as inactive or inconclusive. Unless noted, % is set by controls: 0 for no effect and ±100 for the full control effect; potency is the fitted concentration of half-maximal effect.

SMILES	ALDH1A1 inh	RORg inh	PLK1 PBD inh	Sfp inh	Gal4-VP16 FLuc
Cc1cc(O)c(C(C[N+](=O)[O-])c2ccc(Cl)cc2)c(=O)o1 (stereo not drawn)	?	-4%	-29%	-12%	-12%
Cc1ccc(SCCNC(=S)Nc2ccccc2)cc1	-3%	0.79µM*	-5%	7%	1µM*
O=Cc1ccc(-c2cccs2)s1	nt	nt	-20%	nt	nt
CCOc1cc(C=NNC(=O)N(c2ccccc2)c2ccccc2)ccc1O	nt	nt	-7%	nt	nt
Cc1ccc(CC2S/C(=N/N=C/c3ccco3)NC2=O)cc1 (stereo not drawn)	-7%	1.4µM*	-13%	-9%	11µM*
CCC(CO)Oc1cc(NC(=O)c2ccccc2[N+](=O)[O-])c2ncn(C(C)C)c2c1 (stereo not drawn)	nt	nt	0%	nt	nt
Cc1ccc(S(=O)(=O)N2CN(Cc3ccco3)c3nc4ccccc4nc32)cc1C	?	-1%	-13%	40µM*	-59%
Cn1cccc1C(=O)N1CCC2(CC1)CN(C(c1ccccc1)c1ccccc1)C2	?	32%	nt	4%	12%
COc1ccc(C(=O)/C=C/c2ccccc2)c(OC)c1	-10%	?	-5%	-1%	-12%
Cc1ccc2c(c1)sc1nc(=O)ccn12	nt	27%	15µM*	12%	-7%
CS(=O)(=O)N1CCN(c2ccccc2NC(=O)c2ccc(-c3ccc(Cl)cc3Cl)o2)CC1	?	1%	-9%	-5%	-14%
CCC(C)NC(=S)NNC(=O)c1ccncc1 (stereo not drawn)	8%	3.2µM*	-13%	-7%	13µM*
c1ccc2oc(-c3csc(N4CCOCC4)n3)cc2c1	?	?	-18%	56µM*	-39%
O=C(O)CCC(=O)c1ccc2c(c1)OCCO2	12%	-11%	0%	12%	-3%
COc1cc(OC)cc(C(=O)N/N=C/c2ccc(OC)c(COc3ccc(F)cc3)c2)c1	?	4µM*	5%	17%	?
CC1CCN(C(=O)c2nc[nH]c2C(=O)N2CCc3ccccc3C2)CC1	nt	nt	1%	nt	nt
Cc1n[nH]c(=O)nc1N/N=C/c1ccc(O)c([N+](=O)[O-])c1	?	11µM*	-13%	56µM*	?
CCn1cc(C(=O)NC(=S)Nc2ccccc2[N+](=O)[O-])cn1	nt	?	?	79µM*	?
CCc1nc2ccc(C(=O)N3CCN(C(C)=O)CC3)cn2c1N(C)C(=O)c1cccc(OC)c1	nt	nt	-3%	nt	nt
Cc1ccccc1C(=O)N/N=C/c1ccc([N+](=O)[O-])s1	?	1.8µM*	-9%	3%	2µM*
O=C(Nc1ccc(O)c(-c2nc3ccccc3s2)c1)C1=COCCO1	-7%	?	1%	7%	2%
C[C@H](NCc1ccccc1)c1ccccc1	nt	2%	nt	14%	3%
COc1cccc(/C=C/C(=O)NCCc2ccc(OC)c(OC)c2)c1	-14%	-2%	3%	5%	0%
O=C(CCN1C(=O)/C(=C\c2ccccc2)SC1=S)Nc1ccc(C(=O)O)cc1	nt	-14%	-15%	5%	26%
CCc1[nH]nc2c1C(c1ccsc1)C(C#N)=C(N)O2 (stereo not drawn)	-5%	-12%	?	-4%	-10%
SMILES	ALDH1A1 inh	RORg inh	PLK1 PBD inh	Sfp inh	Gal4-VP16 FLuc
C=C(C)COc1ccc(-c2ncncc2Oc2ccc(OC)cc2)c(O)c1	20µM*	19%	-4%	6%	?
COC(=O)c1ccc(CSc2nc3c(c(=O)[nH]2)CCC3)cc1	nt	nt	-13%	nt	nt
CCC(=O)NC(=S)Nc1ccc2oc(-c3ccc(OC)cc3)nc2c1	-7%	11%	-22%	-5%	-7%
CC(=O)c1ccc(NC(=S)Nc2ccc(N3CCOCC3)cc2)cc1	22µM*	-23%	?	?	-10%
Nc1cc(S(=O)(=O)N2CCOCC2)ccc1N1CCCCC1	nt	nt	3µM*	nt	nt
COC(=O)c1ccc(NC(=O)CCS(=O)(=O)c2ccc(C)cc2)cc1	nt	3%	-8%	5%	?
CCCCN1C(=O)C(O)(CC(=O)c2ccccn2)c2ccccc21 (stereo not drawn)	1µM*	-15%	-4%	10%	-13%[10 µM]
Cc1ccc(C(NC(=O)NCCCN2CCOCC2)=C(Cl)Cl)cc1F	0.4µM*	?	-3%	-7%	?
COc1ccc(S(=O)(=O)N(C)C[C@@H]2OCCCC[C@@H](C)Oc3ccc(NS(=O)(=O)c4cccs4)cc3C(=O)N([C@H](C)CO)C[C@@H]2C)cc1	nt	nt	-20%	nt	nt
CCOc1ccc2nc(SC3CC(=O)N(c4cccc(OC)c4)C3=O)sc2c1 (stereo not drawn)	20µM*	14µM*	-4%	-10%	4µM*
O=C(NC(=S)Nc1ccccc1N1CCCC1)c1cccc(F)c1	8.9µM*	3.2µM*	?	?	7.9µM*
O=C(Cc1ccc(NC(=O)C2CCCN(C(=O)C3CC3)C2)cc1)Nc1ccc(C(=O)N2CCOCC2)cc1 (stereo not drawn)	nt	nt	1%	nt	nt
NC(=O)c1cc(N2C(=O)C=CC2=O)ccc1Cl	0.79µM*	7.1µM*	21µM*	8.9µM*	7.1µM*
COc1cc(/C=N/NC(=S)NCC2CCCO2)cc(OC)c1OC (stereo not drawn)	nt	4.5µM*	-6%	-25%	16µM*
Cc1c(C(=O)N2CCN(Cc3ccccc3)CC2)oc2c1C(=O)CCC2	nt	13%	-6%	12%	-7%
CCn1nc(C)c(/C=N/NC(=O)Cn2nccc2C)c1C	-12%	1%	?	3%	-6%
CC(C)Nc1nc(NC(N)=S)nc(NC(C)C)n1	9%	?	-14%	-3%	-4%
CC(C)CNC(=S)NNC(=O)c1csc2ccccc12	0%	-24%	0%	8%	-13%
CCN1CCCC1CNC(=O)c1ccc2c(c1)NC(=O)/C(=C\c1ccc(C)cc1)S2 (stereo not drawn)	nt	?	-14%	50µM*	-12%
O=C(Nc1ccccc1)Nc1csc2ccccc12	nt	4%	1%	50µM*	-2%
CC(=O)N(Cc1ccc(F)cc1)Cc1nc2ccccc2c(=O)[nH]1	5%	16µM*	-10%	7%	?
CC(C)[C@H](NC(=O)[C@@H](Cc1c[nH]c2ccccc12)NC(=O)[C@H](Cc1ccc(O)cc1)NC(=O)[C@@H](N)CC(=O)O)C(=O)N[C@H](Cc1c[nH]c2ccccc12)C(=O)N[C@H](Cc1c[nH]c2ccccc12)C(=O)N[C@@H](CCCCN)C(N)=O	nt	26%	nt	-14%	4%
O=C(CCl)N(c1ccc(Cl)cc1)c1c[nH]c2ccccc12	7.1µM*	4.5µM*	-6%	-7%	10µM*
CN1CCN(c2ncc3nc(-c4cc(F)cc(F)c4)c(=O)n(CCC#N)c3n2)CC1	?	-7%	nt	-29%	3%
O=C(Nc1ccc2c(c1)nc1n2CCSC1)c1ccco1	?	2.2µM*	-14%	-11%	3.2µM*
O=C(Nc1cc2c(cc1Cl)-c1ccc([N+](=O)[O-])cc1C2=NO)C(F)(F)F	nt	nt	2%	nt	nt

Bioassay records (PubChem)
